In all, about 360,000 compounds went through this assay and about 4,600 (1.3%) were called active. What follows is part of a selection rich in actives, with near analogues and random picks from the rest. A number with no mark means an inactive call.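 Rule for the calls: active = percent inhibition above its own plate's cutoff, namely the mean of that plate's compound wells plus 3 SD; inactive = the rest.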

The assay deals with Muscarinic acetylcholine receptor M1 (Homo sapiens) (UniProt P11229). The experiment in a line: human M1 muscarinic receptor antagonists, primary screen, CHO-K1 cells, Fluo-8 calcium fluorescence, 1536-well (AID 588852).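 Note: peak over basal fluorescence ratio during 140 s after agonist addition; 0% = ACh EC80 plus DMSO and 100% = DMSO alone without agonist.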 Particulars: CHO-K1 hM1, Fluo-8 calcium fluorescence, ACh EC80 antagonist; at 3 µM; active compounds read high.
Muscarinic acetylcholine receptor M1 (Homo sapiens), sequence (P11229 whole entry, looked up): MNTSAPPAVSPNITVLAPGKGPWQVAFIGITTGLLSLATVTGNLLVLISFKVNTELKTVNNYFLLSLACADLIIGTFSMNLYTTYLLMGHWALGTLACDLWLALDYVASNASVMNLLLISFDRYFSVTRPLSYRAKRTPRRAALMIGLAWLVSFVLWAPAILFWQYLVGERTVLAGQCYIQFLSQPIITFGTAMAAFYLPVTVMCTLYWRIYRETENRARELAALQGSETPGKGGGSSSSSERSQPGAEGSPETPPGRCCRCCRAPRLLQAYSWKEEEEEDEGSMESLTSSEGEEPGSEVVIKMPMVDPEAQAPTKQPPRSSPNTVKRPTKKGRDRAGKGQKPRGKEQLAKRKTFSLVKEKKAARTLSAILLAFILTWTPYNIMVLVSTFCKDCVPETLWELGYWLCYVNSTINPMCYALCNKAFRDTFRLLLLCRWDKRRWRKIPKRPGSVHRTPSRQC
As usually defined, the inhibition is the change of the read-out against control, counted positive when it falls. Take `CN(CC(=O)Nc1ccc(F)cc1)CC(=O)Nc1ccc(Cl)c(S(=O)(=O)N2CCOCC2)c1`: the inhibition is -20.8%. For `COc1ccc(C(C)(O)c2nc(-c3cc(F)cc(F)c3)cs2)cc1` (stereo unspecified), the inhibition was -4.19%.

With `COc1cc(CCN=Cc2ccccc2O)c([N+](=O)[O-])cc1OC`, the inhibition was 1.04%. In the case of `O=C(OCc1nnc(-c2ccccc2)o1)c1cc(=O)[nH]c2ccccc12`, the inhibition was -2.41%. As to `Cc1nn(C)c(Cl)c1CN1CCC(Oc2ccc(C(=O)N3CCCC3)cc2)CC1`, the inhibition was 8.44%. For `CC(C)c1ccc(N2CC(C(=O)Nc3nccs3)CC2=O)cc1` (stereo unspecified), the inhibition was 12.6%. Turning to `O=C(Nc1ccc2c(c1)OCCO2)C(C1CC1)N1CCC(Cc2ccccc2)CC1` (stereo unspecified), the inhibition is 34.6%. As for `Cc1ccc(S(=O)(=O)N2CCOCC2)cc1C(=O)NCc1ccc(F)cc1`, the inhibition was 9.1%. Regarding `COc1ccccc1C(=O)Nc1ccnn1C1CCN(Cc2cnn(C)c2)CC1`, the inhibition is -12.3%. Turning to `O=C(CNS(=O)(=O)c1ccc2ccccc2c1)Nc1ccc(F)c(F)c1F`, the inhibition was -2.2%. As for `COc1ccccc1CNc1nc(Nc2ccccc2Cl)c2sccc2n1`, the inhibition is 30.1% (active). On to `CC(C)CC(=O)Nc1ccc(Cc2ccncc2)cc1`, for which the inhibition was -16.9%. Take `CCN1CCN(c2ccc([N+](=O)[O-])cc2C(=O)c2ccc(Cl)cc2)CC1`: the inhibition was 96.3% (active). Consider `CCSc1nc2sc3c(c2c(=O)[nH]1)CC(C)(C)OC3`, for which the inhibition was -5.74%. For `Cc1nc2ccccc2cc1OCc1ccc(F)cc1` the value was 18% (active); for `O=S(=O)(/C=C/c1ccccc1)N1CCNCC1`, -8.17%; for `CC(C)C1CC2=C(C(=O)OC(C)(C)O2)C(c2ccc(F)cc2)O1` (stereo unspecified), -37.3%. Regarding `Cc1cccc(CN2CCC(n3nccc3NC(=O)c3ccccc3C)CC2)n1`, the inhibition was -7.86%. For `NC(c1csc(NC(=O)Nc2ccccc2Oc2ccccc2)n1)c1ccccc1Cl` (stereo unspecified) the value was -3.63%; for `CCN(CC)S(=O)(=O)c1ccc(N(C)CCc2ccc(OC)c(OC)c2)nc1`, -0.86%; for `CCCCOc1ccc(CON(C(C)=O)C(C)=O)cc1Cl`, 6.46%. Take `O=C(Nc1c2c(nn1-c1ccccc1)CS(=O)(=O)C2)C1CCCC1`: the inhibition was -10.8%. As to `C=CCn1c(=O)c2ccccc2n2c(SCC(=O)N3CCCc4ccccc43)nnc12`, the inhibition was 10.1%.

In the case of `O=C(NCc1ccccc1Cl)C1CCN(S(=O)(=O)N2CCOCC2)CC1`, the inhibition was 0.29%. In the case of `CCOC1=C2CN(S(=O)(=O)c3ccc(C)cc3)[C@H](c3cccs3)C[C@H]2[C@H]2C(=O)N(c3ccccc3)C(=O)[C@H]2C1`, the inhibition was 1.5%. `CN(Cc1ccccc1)C(=O)COc1ccccc1`: the inhibition is 1.72%. Take `O=C(CN1CCN(c2ccc(F)cc2)CC1)Nc1cccc(C(F)(F)F)c1`: the inhibition is -30.1%. For `CN(CC(=O)Nc1ccc(Cl)c(C(F)(F)F)c1)C(=O)CCC(=O)c1ccccc1` the value was 10.7%; for `Cc1ccc(C)c(S(=O)(=O)N2CCN(CC(=O)Nc3ccc([N+](=O)[O-])cc3)CC2)c1`, 9.07%. Take `Cc1cc(/C=C2/SC(=O)N(CC(=O)N3CCCC3)C2=O)ccc1N1CCOCC1`: the inhibition was -1.78%.

Take `CC(=O)N1CCN(Cc2cc(=O)oc3cc(C)ccc23)CC1`: the inhibition is -6.95%.

As for `COc1ccc(-c2cnc3c(c2)C(=O)N([C@H](C)CO)C[C@@H](C)[C@H](CN(C)Cc2ccccc2)O3)cc1`, the inhibition was 79.4% (active). Take `CCN(CC)CCn1c2c(c(SCC(=O)Nc3ccc(C(C)C)cc3)nc1=O)CCC2`: the inhibition was 7.72%. Take `CC(=O)N(Cc1cc(=O)[nH]c2ccccc12)c1ccc(C)cc1C`: the inhibition is -12.4%. For the compound `CCOC(=O)c1ccn(S(=O)(=O)c2ccc(C)cc2)c1-c1ccccc1`, the inhibition was 13.3%.

`Cc1cccc(C)c1-n1nnnc1C(CCc1ccccc1)N1CCN(C/C=C/c2ccccc2)CC1` (stereo unspecified): the inhibition was -27.1%. `O=C(C=CC(=O)Nc1ccc(F)cc1F)Nc1ccc(F)cc1F`: the inhibition was -4.83%. As to `COc1ccc(NC(=O)/C(N=Nc2cccc(S(=O)(=O)Nc3ccc(SC(F)F)cc3)c2)=C(\C)O)cc1`, the inhibition is -7.35%. As for `Cc1ccc(CN2CCN(Cc3ccc(OCCO)cc3)CC2CCO)o1` (stereo unspecified), the inhibition was -10.3%. As for `N=c1c2c3c(sc2nc2n1CCCCC2)CCCC3`, the inhibition was 89.3% (active). In the case of `Cn1cc(CN2CCCCC2c2ccccn2)c(-c2ccc3c(c2)OCCO3)n1` (stereo unspecified), the inhibition is -3.05%.

With `OCCc1ccc(NCCc2ccco2)cc1`, the inhibition is 0.71%. For `Cc1cccc2c1-c1sc(C(=O)NCCCN3CCc4ccccc4C3)cc1CO2` the value was 58.2% (active).

With `O=C(CCCCCn1c(=S)[nH]c2cc3c(cc2c1=O)OCO3)N1CCN(c2ccc(F)cc2)CC1`, the inhibition is -8.71%.

In the case of `CC(=O)c1c(C)[nH]c(C(=O)COC(=O)c2cccs2)c1C`, the inhibition is 10.1%. Take `O=C(CN1C(=O)/C(=C\c2ccc(C(F)(F)F)cc2)Sc2ccccc21)NCc1ccco1`: the inhibition is 13.9%. For `COCC(C)NCc1cc(Br)ccc1OC` (stereo unspecified) the value was -2.87%; for `Nc1c(C(=O)c2cccs2)sc2nsc(SCCN3CCCCC3)c12`, 44.1% (active). For `COc1ccc(-c2csc(Nc3cccc(C)n3)n2)cc1OC`, the inhibition is -13.9%. Consider `CCCCOc1ccc(C(C)(O)CCN2CCOCC2)cc1` (stereo unspecified), for which the inhibition was -7.98%. In the case of `Cn1nc(C(F)(F)F)c(C(=O)Nc2cccc(C(F)(F)F)c2)c1SCc1ccc(Cl)cc1`, the inhibition was 45.3% (active). `CC(=O)Nc1ccc(Nc2ncnc3c2nnn3Cc2ccccc2Cl)cc1`: the inhibition was -1.5%. Turning to `CCN1CCN(CCCCOc2ccccc2F)CC1`, the inhibition was -2.84%.

On to `Cc1nc2c(OCc3cccc(Cl)c3)cccn2c1N(C)CC1CC1`, for which the inhibition is 68.1% (active). For `CCN(CCCNC(=O)CSc1cc(=O)n(C)c2cc(Cl)ccc12)Cc1ccccc1` the value was 2.6%; for `Cc1cc(Nc2cc(N3CCN(C)CC3)nc(Sc3ccc(NC(=O)C4CC4)cc3)n2)n[nH]1`, -2.83%. As to `CCOc1ccc(OCc2ccc(C(=O)N(C)c3ccccc3)o2)cc1`, the inhibition is -7.87%. For `CC(C)(C)OC(=O)N1CCN(C(=O)c2[nH]c(C(F)(F)F)nc2-c2ccccc2)CC1` the value was -33.3%.

For `CCCCN1C(=O)/C(=C/C=C2/C=Cc3ccccc3N2CC)SC1=S`, the inhibition was -7.59%.

For the compound `COc1cccc(C=CC(=O)C=CC=Cc2ccccc2)c1`, the inhibition was -3.17%. With `COc1ccc(-c2nc3ccc(Br)cn3c2Cc2ccc(C)cc2)cc1OC`, the inhibition was -18.2%. For `CCOC(=O)Nc1ccc2c(c1)N(C(=O)CCN1CCN(CCO)CC1)c1ccccc1CC2`, the inhibition is 16.4%. For `CC(C(=O)Nc1ccc(S(=O)(=O)N2CCCC2)cc1)N(C)Cc1ccc(F)cc1` (stereo unspecified), the inhibition is 53.5% (active).

With `CC(=O)N1c2ccc(S(=O)(=O)N3CCC(C(=O)N4CCN(c5ccccc5)CC4)CC3)cc2CC1C` (stereo unspecified), the inhibition was 10.8%. Consider `COC(=O)c1ccc2nc(-c3ccc(OC)c(OC)c3)c(Cc3ccccc3)n2c1`, for which the inhibition was -24%. As for `O=C(Nc1ccc(S(=O)(=O)N2CCCCC2)cc1)C1CC(=O)N(c2ccc(F)cc2)C1` (stereo unspecified), the inhibition was -6.03%. As for `O=C(CS(=O)(=O)c1ccc(C(F)(F)F)cn1)NNC(=O)c1ccccc1`, the inhibition was 11.9%. As to `CC(NC(=O)COc1cccnc1[N+](=O)[O-])c1ccc(Cl)cc1Cl` (stereo unspecified), the inhibition was 42.6% (active). As to `CC1(C)Cc2c(sc3nc4n(c(=N)c23)CCCCC4)CO1`, the inhibition is 53.3% (active). For `CN(CC(=O)NCCc1ccccc1)S(=O)(=O)c1cnc[nH]1` the value was -5.57%.

On to `CCCOc1ccc(F)cc1-c1cc(C(=O)NCc2ccc(F)cc2)[nH]n1`, for which the inhibition was 1.58%. For `FC(F)(F)Oc1ccc(-c2cn3cccnc3n2)cc1` the value was 12.5%; for `CC(CN1CCCCC1)c1ccccc1` (stereo unspecified), -23.4%. For `O=C(CSCc1ccc(Br)cc1)Nc1ccc(S(=O)(=O)N2CCCCCC2)cc1` the value was 4.8%; for `CCN(CC(=O)Nc1ccc(S(=O)(=O)N2CCCC2)cc1)CC(=O)Nc1cccc(OC)c1`, -10.7%.

In the case of `CCn1c(CNC(=O)c2cc(OC)c(OC)c(OC)c2)cc2cc(C)ccc21`, the inhibition is 47.9% (active). Take `COc1ccccc1NC(=S)N1CCN(C(c2ccccc2)c2ccccc2)CC1`: the inhibition was 53.1% (active). As for `CC(C)CN1CCC1(C)C(=O)Nc1ccc(OC(F)F)cc1` (stereo unspecified), the inhibition was 1.99%. `COc1ccc(-c2[nH]ncc2CN(C)Cc2cccnc2)c(F)c1`: the inhibition was -0.76%. Take `S=C(Nc1ccccc1)Nc1ccc2ccccc2c1`: the inhibition was -3.01%. For the compound `Cc1ccnc(NC(=O)C(C)N2C(=O)c3ccccc3C2=O)c1` (stereo unspecified), the inhibition was -0.26%. For `CCOC(=O)c1cc(-c2nnc(-c3cc(OC)c(OC)c(OC)c3)o2)c(C)nc1C` the value was -32.2%.

With `CC(=O)c1cccc(NC(=O)C2CCN(C(=O)c3ccccc3Cl)CC2)c1`, the inhibition was -5.19%. `COc1ccc(-c2ccc(C(=O)NCCN3CCOCC3)c3occc23)c(C)c1`: the inhibition was 1.54%. Consider `O=C(Oc1ccc(-c2nnco2)cc1)c1ccc(F)c(S(=O)(=O)N2CCOCC2)c1`, for which the inhibition is 38.5% (active).

As for `Cc1cccc(CN2CCN(C3CN(Cc4cn(Cc5ccccc5F)nn4)S(=O)(=O)C3)CC2)c1` (stereo unspecified), the inhibition is -4.3%. Take `N=c1c2c3c(sc2ncn1CCCN1CCOCC1)CCCCC3`: the inhibition was 1.24%. For `CC1CN(S(=O)(=O)c2ccc(C(=O)NN3CCN(C)CC3)cc2)CC(C)O1` (stereo unspecified), the inhibition was 9.23%. For `Cc1cc(N2CCCC2)ccc1NC(=O)COc1ccc(Cl)cc1` the value was 38.5% (active); for `CCCC[C@@H]1CN=C(N)N1CCc1cccc(F)c1`, 18.6%; for `CC(Sc1sc(=S)sc1SC(C)C(=O)O)C(=O)O` (stereo unspecified), 1.12%.

Source of the values: PubChem BioAssay AID588852 (The Scripps Research Institute Molecular Screening Center, 2011).
